The results in this text go back to PubChem BioAssay (NCATS).

The nature of experiment [1]: OV-KATE Cancer Cell Toxicity qHTS against the NCATS CANVASS Library (AID 1347345). Summed up: (§1)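 1000 cells/well seeded and rested 4 h at 37 °C before pin transfer of compounds in an 11-pnt series. Exposure 72 h at 37 °C/5% CO2; viability by CellTiter-Glo luminescence after 15 min at room temperature.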
In general terms: qHTS replaces the single test concentration by a dilution series.

A short description of experiment [2]: OV-SAHO Cancer Cell Toxicity qHTS against the NCATS CANVASS Library (AID 1347348). Also: series mostly up to about 38 µM; nearly all actives have a fitted effect of over 55% in size. The gist of the method: as §1
Experiment [3] can be described thus: SW1088 Cancer Cell Toxicity qHTS against the NCATS CANVASS Library (AID 1347350). Also: nearly all actives have a fitted effect of over 75% in size. Summed up: as §1
The nature of experiment [4]: HEK-293 Cancer Cell Toxicity qHTS against the NCATS CANVASS Library (AID 1347355). Also: series mostly up to about 46 µM; nearly all actives have a fitted effect of over 65% in size. The gist of the method:
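Cells were seeded at 1000 per well and allowed to settle 4 hours at 37 degrees C before pin transfer of compounds as an 11-point series. Viability was read by CellTiter-Glo luminescence after 72 hours' exposure.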

Experiment [5] can be described thus: HPAF-II 12hr Apoptosis Induction qHTS against the NCATS CANVASS Library (AID 1347358). The gist of the method: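 HPAF-II cells (500/well, DMEM + 10% FBS) were exposed to compounds for 12 hours at 37 degrees C. Caspase-3/7 activity was then read by Caspase-Glo 3/7 luminescence after 15 min at room temperature.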
Experiment [6] can be described thus: HEK293 24hr Apoptosis Induction qHTS against the NCATS CANVASS Library (AID 1347359). Summed up:
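HEK293 cells, 500 per well, exposed to an 11-point compound series for 24 hours at 37 degrees C. Caspase 3/7 activity read by Caspase-Glo luminescence (DEVD substrate) after 15 min at room temperature.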

For experiment [7], the target named is Luciferin 4-monooxygenase (Photinus pyralis) (UniProt P08659). As to the kind of experiment: Firefly luciferase counterscreen qHTS: Assay Interference Panel against the NCATS CANVASS Library (AID 1347363). Also: series mostly up to about 57 µM. Summed up:
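Purified P. pyralis luciferase (0.04 ug/mL, 4x reagent) added to Tris-acetate buffer with 0.013 mM D-luciferin, 0.013 mM ATP and 13.3 mM Mg-acetate; compounds preincubated 15 min, then luminescence read after 5 min, RT.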
For orientation: The purpose of a counterscreen is to sort out artefacts and off-target activity.

The nature of experiment [8]: SDT Cancer Cell Toxicity qHTS against the NCATS CANVASS Library (AID 1347365). Also: nearly all actives have a fitted effect of over 60% in size. Also: potency is read from the fitted curve at half-maximal effect. The gist of the method:
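SDT canine glioma cells (500 cells/well) were exposed to compounds in an 11-point series for 72 hr at 37C, 5% CO2; viability was read as ATP content by CellTiterGlo luminescence.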

Experiment [9] is described as follows: G06 Cancer Cell Toxicity qHTS against the NCATS CANVASS Library (AID 1347368). Also: nearly all actives have a fitted effect of over 60% in size. Also: potency is read from the fitted curve at half-maximal effect. The gist of the method:
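G06 dog glioma cells seeded at 500 cells/well were exposed to compounds (11-point qHTS series) for 72 hr at 37C, 5% CO2; viability read as ATP content by CellTiterGlo luminescence.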

The nature of experiment [10]: qHTS for Hypoxia signaling pathway (HIF-1) antagonists against the NCATS CANVASS Library (AID 1347374). Also: nearly all actives have a fitted effect of over 60% in size. Also: potency is read from the fitted curve at half-maximal effect. The gist of the method:
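HRE-bla ME-180 cells (2,000/well, 0.5% dialyzed FBS) were pre-incubated 5 h, then given an 11-point compound series plus CoCl2 (60 uM solution as added) for 17 h at 37C. CCF4 β-lactamase read (ex 405, em 460/530 nm) after 2 h at RT.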

Experiment [11] is described as follows: DH5-alpha competent E. coli microbial cell viability qHTS against the NCATS CANVASS Library (AID 1347377). The following applies: outcome: dose series up to 46.1 µM unless noted. Summed up: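 DH5-alpha E. coli suspension (0.9 OD culture diluted to 0.2 OD) exposed to compounds in an 11-point series, overnight at 37C, 5% CO2. Viability read as ATP by BacTiter-Glo luminescence after 20 min at room temperature.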

The nature of experiment [12]: qHTS for activators of dead-cell proteases activity screened against the NCATS CANVASS Library (AID 1347392).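 Also: luminescence from protease leaking out of membrane-damaged cells cleaving impermeant substrate; rising signal means more cytotoxicity.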 The gist of the method:
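HepG2 cells, 2000/well, attached 18 h at 37C, then exposed to compounds (11-point qHTS) for 5 h. Dead-cell protease release read as luminescence from cell-impermeant AAF-aminoluciferin substrate after 15 min at room temperature.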

The nature of experiment [13]: qHTS for inhibitors of ER calcium dysfunction: SERCaMP assay screened against the NCATS CANVASS Library (AID 1347393). Also: nearly all actives have a fitted effect of over 40% in size. Also: potency is read from the fitted curve at half-maximal effect. Summed up: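 SH-SY5Y GLuc-SERCaMP, 1000 cells/well, 4 h attach; cpd 16 h, 37C/5% CO2; thapsigargin (added as 6x 600 nM) 4 h; coelenterazine; luminescence. Reduced reporter release = ER Ca stabilization.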
Experiment [14] is described as follows: A2780 Cisplatin Sensitive Ovarian Cancer Cell Toxicity qHTS against the NCATS CANVASS Library (AID 1347353). Also: nearly all actives have a fitted effect of over 60% in size. The gist of the method:
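A2780 cisplatin-sensitive cells (750 per well) were seeded, left 4 h at 37 °C, then pin-dosed in an 11-point series. After 72 h at 37 °C/5% CO2, viability was measured as ATPLite luminescence.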

Experiment [15] can be described thus: KB-8-5-11 Cancer Cell Toxicity qHTS against the NCATS CANVASS Library (AID 1347364). Also: nearly all actives have a fitted effect of over 75% in size. Summed up: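 KB-8-5-11 cells (500/well) in DMEM + 10% FBS were exposed to compounds in an 11-point qHTS series for 72 hr at 37C, 5% CO2. Viability was read by CellTiter-Glo luminescence.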
The nature of experiment [16]: qHTS for ATAD5 Agonist screened against the NCATS CANVASS Library (AID 1347367).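 Also: luciferase reporter driven by ATAD5 which rises upon DNA damage.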 Summed up: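 HEK293T cells stably carrying an ATAD5-controlled luciferase reporter (2000 cells/well) attached for 5 hr, then received compounds in an 11-point series for 16hr at 37C. Luminescence was read after a 30 min room-temperature reagent step.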
Experiment [17] can be described thus: Inflammasome Signaling qHTS Counterscreen: IL-1-beta AlphaLISA counterscreen against the NCATS CANVASS Library (AID 1347381).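 Also: cell-free check with purified IL-1β in medium and no THP-1 cells; series mostly up to about 57 µM.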 The gist of the method: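 To flag interference with the AlphaLISA read-out, a known amount of purified IL-1-beta (4 pg) replaced cell supernatant. Detection used anti-IL-1-beta acceptor beads, biotinylated antibody and streptavidin donor beads at room temperature.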

Experiment [18] can be described thus: qHTS for Activators of p53 Stress Response Pathway screened against the NCATS CANVASS Library (AID 1347388). Summed up: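 p53RE-bla HCT-116 cells (4000/well) were pre-incubated for 5 h, then treated with compound (11 points) for 16 h at 37C. After 2 h with CCF4, the 460/530 nm ratio gave reporter activation; CellTiter-Glo measured viability.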
Experiment [19] in a line: qHTS for activators of Nrf2/ARE signaling pathway screened against the NCATS CANVASS Library (AID 1347391). Also: nearly all actives have a fitted effect of over 60% in size. Also: potency is read from the fitted curve at half-maximal effect. The gist of the method:
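ARE-bla HepG2 beta-lactamase reporter cells, 2000 cells/well, were preincubated 5 h, then exposed to compounds (11-point series) for 16 h at 37C. CCF4 fluorescence (ex 405, em 460/530 nm) after 2 h at room temperature.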

A short description of experiment [20]: qHTS for inhibitors of Wild type Zika virus screened against the NCATS CANVASS Library (AID 1347396).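 Also: ATP luminescence of surviving cells so rescue from viral cell killing; series mostly up to about 46 µM.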 The gist of the method: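 Vero 766 (African green monkey) cells, 1000 per well, attached overnight, then compounds were added in an 11-point series before wild-type Zika virus infection. After 72 h at 37C, cell viability was read as CellTiter Glo luminescence.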

Inconclusive results are not listed. Calls of active or inactive are those of the source. Calls follow the shape of the dose curve; as a rule, active = well fitted curve in the direction sought with a large enough effect; inconclusive = small, poorly fitted or top-dose-only effect, or another doubt; inactive = no such curve, though single readings can be large; an effect the other way counts as inactive or inconclusive.

Chain of Luciferin 4-monooxygenase (Photinus pyralis) (P08659 whole entry, looked up): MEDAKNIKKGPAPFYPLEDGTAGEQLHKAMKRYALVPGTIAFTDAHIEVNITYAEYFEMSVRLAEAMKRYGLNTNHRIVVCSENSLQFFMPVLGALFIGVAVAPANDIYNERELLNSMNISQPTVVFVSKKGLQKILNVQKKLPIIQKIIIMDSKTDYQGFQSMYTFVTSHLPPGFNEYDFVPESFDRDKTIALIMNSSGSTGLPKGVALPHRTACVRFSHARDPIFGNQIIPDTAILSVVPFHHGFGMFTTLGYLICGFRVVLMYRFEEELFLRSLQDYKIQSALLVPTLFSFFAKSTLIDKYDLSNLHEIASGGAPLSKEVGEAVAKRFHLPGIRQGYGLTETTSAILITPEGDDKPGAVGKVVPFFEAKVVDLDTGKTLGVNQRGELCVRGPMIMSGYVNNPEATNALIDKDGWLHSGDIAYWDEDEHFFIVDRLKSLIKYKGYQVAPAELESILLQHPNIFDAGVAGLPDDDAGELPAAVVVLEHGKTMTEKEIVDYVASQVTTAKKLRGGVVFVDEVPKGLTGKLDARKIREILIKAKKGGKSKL

On to `COc1c(O)cc(O)c2c(=O)cc(-c3ccccc3)oc12`, for which the Potency result in [1], in experiment [2], in experiment [3], in experiment [4], in [5] and in [6] was “inactive” in each case. For the same molecule, the Potency entry in experiment [7], in experiment [8], in experiment [9], in experiment [12] and in experiment [13] was “inactive” each time. Further, the Potency in experiment [10] was 10.6 µM (active). Further, the molecule was classed as inactive in experiment [11].
In the case of `C/C=C(/CO)C(=O)O[C@@H]1[C@H](O)[C@@H](C(=O)OC)O[C@@H]2C[C@H]3OC(n4cnc5c(N)ncnc54)[C@H](OC)[C@H]3O[C@@]12O` (some centres undefined), the Potency result in experiment [1], in [2], in [3], in experiment [14], in experiment [4] and in experiment [5] was “inactive” each time. The Potency result in [6], in [7], in [15], in experiment [8], in [16] and in experiment [9] was “inactive” throughout. For the same molecule, the Potency entry in [10], in [18], in experiment [12] and in experiment [13] was “inactive” each time. The molecule was classed as inactive in experiment [11], in experiment [17] and in [20]. The Potency in [19] was 18.6 µM (active).
`O=c1cc(-c2ccc(O)cc2)oc2cc(O)c([C@@H]3OC(CO)[C@H](O)[C@@H](O)[C@H]3O)c(O)c12` (some centres undefined): the Potency result in experiment [1], in [2], in experiment [3], in [14], in experiment [4] and in experiment [5] was “inactive” throughout. The Potency result in experiment [6], in experiment [15], in experiment [8], in [16], in experiment [9] and in experiment [10] was “inactive” in each case. The Potency result in experiment [18], in [19], in experiment [12] and in [13] was “inactive” throughout. Also, the outcome in experiment [11], in experiment [17] and in experiment [20] was inactive.
`CC1=C(C)C(=O)OC(C(C)C2(O)CCC3C4C5OC5C5(O)CC=CC(=O)C5(C)C4CCC32C)C1` (centres undefined): the Potency entry in experiment [1], in experiment [3], in experiment [5], in experiment [6], in experiment [7] and in [15] was “inactive” each time. In addition, the Potency result in experiment [16], in [10], in experiment [18] and in [12] was “inactive” throughout. Moreover, the figures for the Potency in experiment [8], in [9] and in experiment [19] were 13.2 µM (active), 23.5 µM (active) and 18.6 µM (active), respectively. Moreover, the molecule was classed as inactive in experiment [17] and in experiment [20].
On to `O=C1CC(c2ccc(O)cc2)Oc2cc(O)ccc21` (centres undefined), for which the Potency result in experiment [1], in experiment [2], in experiment [3], in [4], in experiment [5] and in [6] was “inactive” throughout. In addition, the Potency result in experiment [15], in experiment [9], in experiment [10], in experiment [18] and in experiment [12] was “inactive” throughout. The call in [11], in [17] and in experiment [20] was inactive. For the same molecule, the Potency in experiment [13] is 30.5 µM (active).
Take `C=C1C[C@]23C=CC(=O)[C@@](C)(CCCC(C)C(=O)N[C@@H](CO)C(=O)O)[C@@H]2C[C@@H]1CC3` (some centres undefined): the Potency entry in experiment [1], in [2], in experiment [3], in experiment [14], in experiment [4] and in [5] was “inactive” each time. The Potency result in experiment [6], in [7], in [15], in experiment [8], in [9] and in experiment [10] was “inactive” in each case. The Potency result in experiment [18], in experiment [19], in [12] and in [13] was “inactive” each time. The outcome in experiment [11], in experiment [17] and in experiment [20] was inactive.
On to `C[C@@]12CCC[C@@](C)(C(=O)OP(=O)(O)OC[C@H]3O[C@@H](n4cnc5c(N)ncnc54)[C@H](O)[C@@H]3O)[C@H]1C[C@@H](O)[C@@]13C[C@@H](CC[C@@H]21)[C@](C)(O)C3`, for which the Potency entry in [1], in experiment [2], in [3], in experiment [14], in experiment [4] and in experiment [6] was “inactive” throughout. Also, the Potency entry in experiment [15], in experiment [18], in [19], in [12] and in experiment [13] was “inactive” throughout. In addition, the Potency in experiment [9] was 14.8 µM (active). The molecule was classed as inactive in experiment [20].
